Unmarked numbers belong to inactive results.
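Also: TDF is a line of transformed human dermal fibroblasts of mesenchymal origin.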

The test system of the assay is TDF. Nature of the assay: H1.0 immunofluorescence intensity relative to DMSO (% of DMSO); higher = stronger H1.0 induction, active = 120 or more. To be noted: concentration: 10 µM; 24 h. In short, it runs like this: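 Cells were seeded at 800 per well in 384-well plates with RPMI containing 10% FBS; both HCC1569 and TDF lines were used. Compounds were added at 10 µM for 24 h at 37 °C, in triplicate, before fixation in 3.7% formaldehyde and staining with a rabbit anti-H1.0 antibody, an AlexaFluor 647 secondary and DAPI. H1.0 nuclear intensity or cell number is reported as percent of the plate control using the median of replicates, and HCC1569 values were smoothed for positional effects.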
With `COCc1nc2c([nH]1)c(=O)n(C)c(=O)n2CC(C)C` [8-Methoxymethyl-3-isobutyl-1-methylxanthine], the H1.0 immunofluorescence intensity was 92.4.
As to `O=c1c(O)c(-c2cc(O)c(O)c(O)c2)oc2cc(O)cc(O)c12` [Myricetin], the H1.0 immunofluorescence intensity is 88.4.
Consider `CCCS(=O)(=O)Nc1ccc(F)c(C(=O)c2c[nH]c3ncc(Cl)cc23)c1F`, for which the H1.0 immunofluorescence intensity was 105.
For `CCCNC(=O)NS(=O)(=O)c1ccc(Cl)cc1` [Chlorpropamide] the value was 93.2; for `O=C(Nc1cccc(Cl)c1)Nc1ncc(CCNc2ncnc3ccsc23)s1`, 103.
As to `COc1c(O)cc2oc(-c3ccc(O)cc3)cc(=O)c2c1O` [5,7-dihydroxy-2-(4-hydroxyphenyl)-6-methoxy-4H-chromen-4-one], the H1.0 immunofluorescence intensity was 88.
`Cc1ccc(NC2=CC(=O)c3sc(C)nc3C2=O)cc1` [Cdk4 Inhibitor III]: the H1.0 immunofluorescence intensity is 132 (active).
The figure for `CC(=O)C1(O)CCC2C3CCC4=CC(=O)CCC4(C)C3CCC21C` (stereo not drawn) [17alpha-hydroxyprogesterone] is 99.
Turning to `COc1cc2c(cc1O)CCC1C2CCC2(C)C(O)CCC12` (stereo not given) [2-methoxyestradiol], the H1.0 immunofluorescence intensity is 156 (active).
`CCCn1c(=O)c2[nH]c(-c3ccc(OCC(=O)NCCN)cc3)nc2n(CCC)c1=O` [Xanthine amine congener]: the H1.0 immunofluorescence intensity was 98.
Take `CCOC(=O)C1=C(COCCN)NC(C)=C(C(=O)OC)C1c1ccccc1Cl` (stereo not given) [Amlodipine]: the H1.0 immunofluorescence intensity was 93.5.
Consider `N=C1Sc2ccccc2C2=NCCCN12`, for which the H1.0 immunofluorescence intensity is 91.9.
The figure for `CNC1CC2OC(C)(C1OC)n1c3ccccc3c3c4c(c5c6ccccc6n2c5c31)C(=O)NC4O` (stereo not given) is 139 (active).
For `COc1cc(CCC(C)=O)ccc1O` [Vannilylacetone] the value was 95.6; for `O=c1[nH]c(=O)n([C@H]2C[C@H](O)[C@@H](CO)O2)cc1/C=C/Br` [(E)-5-(2-Bromovinyl)-2'-deoxyuridine], 97.3.
The figure for `CC[N+](C)(C)Cc1ccccc1Br.Cc1ccc(S(=O)(=O)[O-])cc1` [Bretylium tosylate] is 105.
On to `O=C(c1ccc2c(c1)OCCO2)N1CCCCC1`, for which the H1.0 immunofluorescence intensity is 96.7.
As to `COc1cc2oc(=O)ccc2cc1O` [Isoscopoletine], the H1.0 immunofluorescence intensity is 102.
For `CC1CC2OC2C=CC=CC(=O)Cc2c(Cl)c(O)cc(O)c2C(=O)O1` (stereo not given) [Radicicol] the value was 133 (active); for `Nc1cccc(-c2cc3c(Oc4cccc(O)c4)ncnc3[nH]2)c1` [GSK3b Inhibitor XII, TWS119], 112.
For the compound `CNC1(C)C2CCC(C2)C1(C)C.Cl` (stereo not given) [Mecamylamine hydrochloride], the H1.0 immunofluorescence intensity is 94.1.
The figure for `CC1=C(C)C(=O)C(CCCCC#CCCCC#CCO)=C(C)C1=O` [Docebenone] is 103.
Consider `O=C1c2ccccc2-c2n[nH]c3cccc1c23`, for which the H1.0 immunofluorescence intensity is 92.
The figure for `CN(C)[C@@H]1CCc2[nH]c3ccc(NC(=O)c4ccc(F)cc4)cc3c2C1.Cl` is 94.9; for `CN(C)CCC(c1ccc(Br)cc1)c1ccccn1.O=C(O)C=CC(=O)O` (single isomer, unassigned; (+)) [(+)-Brompheniramine maleate] it is 113.
Turning to `CC1=NC(=NNc2ccc(C(=O)[O-])cc2)C(COP(=O)([O-])[O-])=C(C=O)C1=O.[Na+].[Na+].[Na+]`, the H1.0 immunofluorescence intensity is 93.5.
Take `CS(=O)(=O)CCNCc1ccc(-c2ccc3ncnc(Nc4ccc(OCc5cccc(F)c5)c(Cl)c4)c3c2)o1` [Lapatinib]: the H1.0 immunofluorescence intensity is 124 (active).
For `CC1=CCC(C)(C)C=CC(=O)C(C)=CCC1` [Zerumbone] the value was 104.
For `O=C1CCc2cc(OCCCCc3nnnn3C3CCCCC3)ccc2N1` [Cilostazol] the value was 90.2; for `CN(C(=O)CCCOc1ccc2[nH]c(=O)ccc2c1)C1CCCCC1` [Cilostamide], 96.9.
Consider `Cc1ccc(NC(=O)CCCCCC(=O)Nc2ccccc2N)cc1` [N~1~-(2-aminophenyl)-N~7~-(4-methylphenyl)heptanediamide], for which the H1.0 immunofluorescence intensity was 113.
With `Cc1c(-c2cnccn2)ssc1=S` [Oltipraz], the H1.0 immunofluorescence intensity is 97.9.
`COc1cccc2c1C(=O)c1c(O)c3c(c(O)c1C2=O)CC(O)(C(C)=O)CC3OC1CC(N)C(O)C(C)O1` (stereo not given) [Daunorubicin]: the H1.0 immunofluorescence intensity is 134 (active).
For `CC(C)(CO)C(O)C(=O)NCCC(=O)O` (stereo not given) [Pantothenic acid] the value was 106; for `CNC(C)C1CCC(N)C(OC2C(N)CC(N)C(OC3OCC(C)(O)C(NC)C3O)C2O)O1` (stereo not given) [Gentamycin], 95; for `CC(C)CCCC(C)C1CCC2C3CCC4=CC(N=O)CCC4(C)C3CCC12C` [(20S)-cholest-4-en-3-one oxime], 90.2.
For `OCc1cc(C(O)CNCCCCCCOCCCCc2ccccc2)ccc1O` (stereo not given) [Salmeterol] the value was 110; for `Nc1nc(OCc2cc(Br)cs2)c2[nH]cnc2n1` [6-[(4-bromo-2-thienyl)methoxy]-1H-purin-2-amine], 97.7; for `CC(=O)C(C)=O` [2,3-Butanedione], 85.8.
`COC(=O)[C@@H](N)Cc1ccc(O)c(O)c1.Cl` [L-3,4-Dihydroxyphenylalanine methyl ester hydrochloride]: the H1.0 immunofluorescence intensity is 94.8.
